6 compounds from PubChem BioAssay (EPA / NIEHS) can be followed below.

Structures are written as SMILES. Values joined by “and” are separate entries in the source; they are usually repeats but may differ in a detail not shown here. Identical values can stand only once. More than one record can exist for a structure, and the calls need not agree. Active and inactive are the calls of the source. Rule for the calls: active = hit-call score of the fitted dose curve at least 0.9, where 1 is the maximum; inactive = score below 0.9.

A short description of test [1]: ATG_M_32_CIS: Attagene CIS-FACTORIAL HepG2 Assay for M32 Transcription Factor (Internal Marker) (AID 2282949).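 Note: background control marker of the multiplexed CIS panel rather than a real target.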 The conditions noted are these: HepG2 Attagene cis-factorial M32 reporter, mRNA; actives raise or lower the signal. Put shortly: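 HepG2 transfectants (cis-regulated reporter transcription units) dosed 24 h. Reporter mRNA by RT-PCR plus CE, analysed as gain or loss relative to DMSO.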

Test [2] can be described thus: ATG_M_06_CIS: Attagene CIS-FACTORIAL HepG2 Assay for M06 Transcription Factor (Internal Marker) (AID 2282950). The conditions noted are these: HepG2 Attagene CIS-FACTORIAL M06 internal marker reporter; actives raise or lower the signal. Put shortly:
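One of many multiplexed endpoints: HepG2 reporter mRNA after 24 h dosing, detected by RT-PCR and capillary electrophoresis fluorescence; gain or loss of signal analysed against DMSO.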

For test [3], the target named is Hepatocyte nuclear factor 6 (Homo sapiens) (UniProt Q9UBC0). Put plainly: ATG_HNF6_CIS: Attagene CIS-FACTORIAL HepG2 Assay for human Hepatocyte Nuclear Factor 6 (HNF6) (AID 2282952). The conditions noted are these: HepG2 Attagene cis-factorial HNF6 reporter transcription; actives raise or lower the signal. Put shortly:
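Endogenous transcription factor activity in human HepG2 liver cells was captured through cis-regulated reporter constructs. After 24 h treatment, reporter mRNA was measured by RT-PCR with capillary electrophoresis, and activity was fitted in both directions relative to DMSO.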

Test [4] deals with Heat shock factor protein 1 (Homo sapiens) (UniProt Q00613). Put plainly: ATG_HSE_CIS: Attagene CIS-FACTORIAL HepG2 Assay for human Heat Shock Transcription Factor 1 (HSE) (AID 2282953). As to conditions: HepG2 HSE cis-reporter, Attagene RNA transcription; actives raise or lower the signal. Put shortly:
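Using HepG2 with transfected cis-driven reporter constructs, compound effects on endogenous factor activity are scored as reporter mRNA change at 24 h. Detection: RT-PCR, HpaI digestion, capillary electrophoresis; bidirectional fitting to DMSO.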

Test [5] in a line: ATG_MRE_CIS: Attagene CIS-FACTORIAL HepG2 Assay for human Metal Responsive Element (MRE) (AID 2282954). As to conditions: HepG2 MRE cis-reporter transcription, Attagene multiplex; actives raise or lower the signal. Put shortly:
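Measured here is mRNA induction from an MRE cis-element reporter in HepG2 after 24 h, quantified by fluorescence of labelled RT-PCR products on capillary electrophoresis; gain- and loss-of-signal fits use DMSO as baseline.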

A short description of test [6]: ATG_PBREM_CIS: Attagene CIS-FACTORIAL HepG2 Assay for human Phenobarbital-responsive Enhancer Module (PBREM) (AID 2282955). As to conditions: HepG2 PBREM cis-reporter, Attagene multiplexed transcription; actives raise or lower the signal. Put shortly:
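Endogenous transcription factors in human liver HepG2 cells drive a PBREM cis-element reporter, whose transcript level after 24 h treatment is quantified by RT-PCR with capillary electrophoresis; activity fitted in both directions against DMSO.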

The target of test [7] is Paired box protein Pax-6 (Homo sapiens) (UniProt P26367). Put plainly: ATG_Pax6_CIS: Attagene CIS-FACTORIAL HepG2 Assay for human Paired Box 6 (PAX6) (AID 2282956). As to conditions: HepG2 CIS-FACTORIAL PAX6 reporter transcription, RNA readout; actives raise or lower the signal. Put shortly:
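Readout: reporter transcript fluorescence after RT-PCR and capillary electrophoresis. Cells: HepG2, transiently transfected with cis-regulated MRTUs. Exposure 24 h. Gain or loss of signal fitted bidirectionally relative to DMSO.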

A short description of test [8]: ATG_PXRE_CIS: Attagene CIS-FACTORIAL HepG2 Assay for human Pregnane X Receptor Element (PXRE) (AID 2282957). The conditions noted are these: HepG2 Attagene CIS-FACTORIAL PXRE reporter, mRNA; actives raise or lower the signal. Put shortly: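 Endogenous transcription factor activity in HepG2 was gauged through induction of reporter mRNA driven by a cis-regulating promoter element, sampled 24 h post-treatment. Activity was fitted in both directions against DMSO negative control.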

Test [9] in a line: ATG_PPRE_CIS: Attagene CIS-FACTORIAL HepG2 Assay for human Peroxisome Proliferator-activated Response Element (PPRE) (AID 2282958). As to conditions: HepG2 PPRE cis-element reporter, Attagene transcription factor profiling; actives raise or lower the signal. Put shortly:
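HepG2, transient MRTU transfection (cis promoter elements, endogenous TFs). 24 h dosing. RNA → oligo(dT) RT → PCR → 6-FAM primer extension → HpaI digest → CE. Bidirectional fit vs DMSO.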

Test [10] can be described thus: ATG_RORE_CIS: Attagene CIS-FACTORIAL HepG2 Assay for human RAR-related Orphan Receptor Element (RORE) (AID 2282959). The conditions noted are these: HepG2 Attagene cis-factorial RORE reporter, mRNA; actives raise or lower the signal. Put shortly: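 Transient MRTU transfection of human HepG2 liver cells (FuGene 6); 24 h compound exposure; TriZol RNA, oligo(dT) RT, PCR, FAM labeling, HpaI cut, CE fragment analysis. DMSO = negative control/baseline.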

The nature of test [11]: ATG_Sox_CIS: Attagene CIS-FACTORIAL HepG2 Assay for human SRY-box transcription factor (SOX) (AID 2282960). As to conditions: HepG2 Attagene cis-factorial SOX reporter, mRNA; actives raise or lower the signal. Put shortly:
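Endogenous factor activity in human liver HepG2 cells carrying transfected cis-regulated reporter units. RNA taken 24 h post-dose, reverse-transcribed, PCR-amplified and sized by capillary electrophoresis. Gain or loss of signal fitted relative to DMSO.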

Test [12] addresses Transcription factor Sp1 (Homo sapiens) (UniProt P08047). Put plainly: ATG_Sp1_CIS: Attagene CIS-FACTORIAL HepG2 Assay for human Specificity Protein 1 (Sp1) (AID 2282961). As to conditions: HepG2 Sp1 cis-reporter transcription, actives raise or lower the signal. Put shortly: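 Transient MRTU-transfected HepG2, 24 h compound exposure. Total RNA → oligo(dT) RT → PCR of reporter → 6-FAM primer extension → HpaI digest → CE. Endpoint fitted both directions vs DMSO.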

Test [13] is described as follows: ATG_SREBP_CIS: Attagene CIS-FACTORIAL HepG2 Assay for human Sterol Regulatory Element Binding (SREBP) (AID 2282962). As to conditions: HepG2 Attagene cis-factorial SREBP reporter, mRNA; actives raise or lower the signal. Put shortly:
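Readout: fluorescent reporter-transcript peaks resolved by capillary electrophoresis after RT-PCR. Cells were human HepG2 carrying transfected cis-promoter reporter constructs, dosed for 24 h. Gain or loss of signal was fitted against DMSO controls.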

Test [14] deals with Signal transducer and activator of transcription 3 (Homo sapiens) (UniProt P40763). Put plainly: ATG_STAT3_CIS: Attagene CIS-FACTORIAL HepG2 Assay for human Signal Transducer and Activator of Transcription 3 (STAT3) (AID 2282963). As to conditions: HepG2, Attagene cis-factorial STAT3 reporter transcription; actives raise or lower the signal. Put shortly: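 Fluorescence intensity of 6-FAM-labelled reporter fragments, separated by capillary electrophoresis after RT-PCR, gave the signal. Cells were HepG2 transfected with cis-element reporter units and treated 24 h; fitting was bidirectional relative to DMSO.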
Chain of Signal transducer and activator of transcription 3 (Homo sapiens) (P40763 whole entry, looked up, the tested form may be a part): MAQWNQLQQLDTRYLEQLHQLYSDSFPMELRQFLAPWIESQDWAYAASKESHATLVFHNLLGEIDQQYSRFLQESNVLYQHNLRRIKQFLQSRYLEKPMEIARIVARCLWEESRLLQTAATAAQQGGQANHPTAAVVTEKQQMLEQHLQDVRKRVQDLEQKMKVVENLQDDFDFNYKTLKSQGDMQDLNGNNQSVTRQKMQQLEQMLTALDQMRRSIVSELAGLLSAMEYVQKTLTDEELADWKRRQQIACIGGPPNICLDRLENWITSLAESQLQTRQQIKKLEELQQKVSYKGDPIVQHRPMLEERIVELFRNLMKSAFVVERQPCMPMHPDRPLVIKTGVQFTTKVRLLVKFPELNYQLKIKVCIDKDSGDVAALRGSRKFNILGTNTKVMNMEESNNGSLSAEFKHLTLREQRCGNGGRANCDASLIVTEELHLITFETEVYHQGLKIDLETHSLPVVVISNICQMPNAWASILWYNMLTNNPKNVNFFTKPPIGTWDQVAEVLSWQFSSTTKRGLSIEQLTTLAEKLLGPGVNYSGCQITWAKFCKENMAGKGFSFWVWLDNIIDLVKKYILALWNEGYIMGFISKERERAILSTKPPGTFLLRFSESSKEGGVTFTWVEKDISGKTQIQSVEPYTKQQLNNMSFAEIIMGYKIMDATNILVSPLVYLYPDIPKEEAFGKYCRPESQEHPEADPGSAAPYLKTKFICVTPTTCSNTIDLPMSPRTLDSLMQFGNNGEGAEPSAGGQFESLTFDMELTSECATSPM

The nature of test [15]: ATG_TA_CIS: Attagene CIS-FACTORIAL HepG2 Assay for human TA Basal Promoter (AID 2282964). As to conditions: HepG2 Attagene CIS-factorial TA basal promoter reporter; actives raise or lower the signal. Put shortly: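 Transient MRTU transfection of HepG2 preceded 24 h compound exposure. Reporter mRNA levels were then read by RT-PCR with capillary electrophoresis, and this background-control endpoint was fitted bidirectionally to DMSO.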

The nature of test [16]: ATG_TCF_b_cat_CIS: Attagene CIS-FACTORIAL HepG2 Assay for human T-Cell-Factor with beta-catenin (TCF/b-cat) (AID 2282965). As to conditions: HepG2 TCF/beta-catenin cis-reporter transcription, actives raise or lower the signal. Put shortly:
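HepG2, transient MRTU transfection, cis-element-driven reporters (endogenous TFs). 24 h compound exposure. Readout: reporter mRNA by RT-PCR + 6-FAM primer extension, HpaI digest, capillary electrophoresis. Gain/loss fit vs DMSO baseline.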

Test [17] in a line: ATG_TAL_CIS: Attagene CIS-FACTORIAL HepG2 Assay for human TAL Basal Promoter (AID 2282966).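 Note: background control endpoint measuring basal TAL promoter reporter mRNA not a specific factor.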 As to conditions: HepG2 Attagene cis-factorial TAL promoter reporter; actives raise or lower the signal. Put shortly: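 Endogenous transcription-factor activity is sensed in HepG2 cells through transfected cis-promoter reporter constructs. After 24 h dosing, reporter transcripts are quantified by RT-PCR and capillary electrophoresis. Gain or loss of signal is fitted relative to DMSO.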

Test [18] can be described thus: ATG_TGFb_CIS: Attagene CIS-FACTORIAL HepG2 Assay for human Transforming Growth Factor (TGF) (AID 2282967). The conditions noted are these: HepG2 Attagene CIS TGFb reporter, mRNA transcription; actives raise or lower the signal. Put shortly:
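After a 24-hour incubation with compound, transfected HepG2 cells were lysed for RNA; reporter cDNA was amplified, fluorescently end-labeled and separated by CE. DMSO served as baseline for bidirectional fits.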

In test [19] the target is Hypoxia-inducible factor 1-alpha (Homo sapiens) (UniProt Q16665). Put plainly: ATG_HIF1a_CIS: Attagene CIS-FACTORIAL HepG2 Assay for human Hypoxia Inducible Factor 1 (HIF1A) (AID 2282951). The conditions noted are these: HepG2 Attagene cis-factorial HIF1a reporter transcription; actives raise or lower the signal. Put shortly: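 Transient MRTU transfection of human HepG2 liver cells, 24 h compound treatment, then total RNA isolation, oligo(dT) reverse transcription, PCR amplification, fluorescent labelling and capillary electrophoresis of reporter fragments. Gain or loss relative to DMSO.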
Chain of Hypoxia-inducible factor 1-alpha (Homo sapiens) (Q16665 whole entry, looked up, the tested form may be a part): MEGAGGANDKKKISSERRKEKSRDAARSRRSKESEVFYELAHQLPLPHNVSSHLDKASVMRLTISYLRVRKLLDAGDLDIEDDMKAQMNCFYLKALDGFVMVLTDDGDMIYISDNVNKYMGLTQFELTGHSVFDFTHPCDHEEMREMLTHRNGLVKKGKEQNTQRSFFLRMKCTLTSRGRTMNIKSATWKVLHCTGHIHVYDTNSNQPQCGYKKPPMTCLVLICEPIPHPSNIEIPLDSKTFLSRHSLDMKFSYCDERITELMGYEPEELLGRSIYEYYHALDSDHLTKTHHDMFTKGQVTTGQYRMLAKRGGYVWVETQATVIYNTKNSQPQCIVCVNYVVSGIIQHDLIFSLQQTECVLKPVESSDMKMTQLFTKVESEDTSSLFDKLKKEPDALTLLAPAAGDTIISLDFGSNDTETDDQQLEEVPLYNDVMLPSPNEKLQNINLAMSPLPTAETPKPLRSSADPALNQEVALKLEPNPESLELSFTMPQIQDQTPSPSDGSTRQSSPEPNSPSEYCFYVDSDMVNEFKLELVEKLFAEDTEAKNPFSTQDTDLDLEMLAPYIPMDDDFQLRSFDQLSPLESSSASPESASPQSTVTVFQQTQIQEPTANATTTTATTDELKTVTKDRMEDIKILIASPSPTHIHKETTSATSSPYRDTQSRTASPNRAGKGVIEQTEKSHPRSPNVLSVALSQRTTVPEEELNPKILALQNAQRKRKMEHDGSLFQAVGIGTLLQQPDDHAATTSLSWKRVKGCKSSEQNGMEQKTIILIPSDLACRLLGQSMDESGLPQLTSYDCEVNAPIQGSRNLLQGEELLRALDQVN

A short description of test [20]: ATG_VDRE_CIS: Attagene CIS-FACTORIAL HepG2 Assay for human Vitamin D Receptor Element (VDRE) (AID 2282968). As to conditions: HepG2 VDRE cis-reporter transcription, actives raise or lower the signal. Put shortly: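 Compounds were applied for 24 h to HepG2 cells transfected with promoter-regulated reporter units. Total RNA was reverse-transcribed, and reporter amplicons were fluorescently labelled and sized by capillary electrophoresis.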

Chain of Transcription factor Sp1 (Homo sapiens) (P08047 whole entry, looked up): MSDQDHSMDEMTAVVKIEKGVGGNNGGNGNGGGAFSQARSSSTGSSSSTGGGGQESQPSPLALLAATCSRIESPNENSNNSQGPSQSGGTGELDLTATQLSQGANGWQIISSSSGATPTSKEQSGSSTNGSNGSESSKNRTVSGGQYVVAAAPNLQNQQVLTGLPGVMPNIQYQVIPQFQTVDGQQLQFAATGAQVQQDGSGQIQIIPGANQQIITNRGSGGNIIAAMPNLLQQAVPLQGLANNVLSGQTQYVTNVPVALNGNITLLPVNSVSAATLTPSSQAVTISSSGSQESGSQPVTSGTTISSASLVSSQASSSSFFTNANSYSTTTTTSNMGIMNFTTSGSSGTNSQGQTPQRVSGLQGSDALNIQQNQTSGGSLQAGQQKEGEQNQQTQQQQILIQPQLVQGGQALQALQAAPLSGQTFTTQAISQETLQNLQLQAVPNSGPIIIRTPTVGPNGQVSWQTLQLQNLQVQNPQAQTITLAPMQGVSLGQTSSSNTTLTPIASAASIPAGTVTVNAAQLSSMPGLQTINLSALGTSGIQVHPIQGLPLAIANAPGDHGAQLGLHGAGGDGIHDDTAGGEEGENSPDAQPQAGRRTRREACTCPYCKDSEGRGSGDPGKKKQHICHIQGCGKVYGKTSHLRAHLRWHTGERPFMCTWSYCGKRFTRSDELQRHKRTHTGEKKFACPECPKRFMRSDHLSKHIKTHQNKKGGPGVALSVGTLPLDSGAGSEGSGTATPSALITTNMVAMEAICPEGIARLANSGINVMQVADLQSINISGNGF
Chain of Hepatocyte nuclear factor 6 (Homo sapiens) (Q9UBC0 whole entry, looked up): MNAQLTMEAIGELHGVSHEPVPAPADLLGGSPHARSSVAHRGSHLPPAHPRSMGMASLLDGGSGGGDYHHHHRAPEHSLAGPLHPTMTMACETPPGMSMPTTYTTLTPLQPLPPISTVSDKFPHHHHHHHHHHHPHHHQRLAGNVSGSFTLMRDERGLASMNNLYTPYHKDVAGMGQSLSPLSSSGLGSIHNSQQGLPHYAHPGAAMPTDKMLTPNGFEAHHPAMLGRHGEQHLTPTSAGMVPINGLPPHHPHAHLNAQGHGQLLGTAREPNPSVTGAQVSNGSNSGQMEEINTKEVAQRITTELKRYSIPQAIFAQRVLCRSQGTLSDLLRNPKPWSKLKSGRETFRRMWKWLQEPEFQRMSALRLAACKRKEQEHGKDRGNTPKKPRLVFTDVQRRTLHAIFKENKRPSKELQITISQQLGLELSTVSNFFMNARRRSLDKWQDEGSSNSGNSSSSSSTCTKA
Chain of Paired box protein Pax-6 (Homo sapiens) (P26367 whole entry, looked up): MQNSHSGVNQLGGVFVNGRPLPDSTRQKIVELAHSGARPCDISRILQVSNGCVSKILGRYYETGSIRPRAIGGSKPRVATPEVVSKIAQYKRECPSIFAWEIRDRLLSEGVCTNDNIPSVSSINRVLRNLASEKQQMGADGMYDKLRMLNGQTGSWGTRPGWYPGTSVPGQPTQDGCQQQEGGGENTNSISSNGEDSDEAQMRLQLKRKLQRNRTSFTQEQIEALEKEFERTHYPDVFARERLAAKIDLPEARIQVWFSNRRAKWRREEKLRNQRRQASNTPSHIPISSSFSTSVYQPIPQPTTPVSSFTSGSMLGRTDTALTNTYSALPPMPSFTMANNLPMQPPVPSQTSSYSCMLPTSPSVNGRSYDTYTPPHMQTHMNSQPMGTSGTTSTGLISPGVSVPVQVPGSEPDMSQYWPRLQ
Chain of Heat shock factor protein 1 (Homo sapiens) (Q00613 whole entry, looked up): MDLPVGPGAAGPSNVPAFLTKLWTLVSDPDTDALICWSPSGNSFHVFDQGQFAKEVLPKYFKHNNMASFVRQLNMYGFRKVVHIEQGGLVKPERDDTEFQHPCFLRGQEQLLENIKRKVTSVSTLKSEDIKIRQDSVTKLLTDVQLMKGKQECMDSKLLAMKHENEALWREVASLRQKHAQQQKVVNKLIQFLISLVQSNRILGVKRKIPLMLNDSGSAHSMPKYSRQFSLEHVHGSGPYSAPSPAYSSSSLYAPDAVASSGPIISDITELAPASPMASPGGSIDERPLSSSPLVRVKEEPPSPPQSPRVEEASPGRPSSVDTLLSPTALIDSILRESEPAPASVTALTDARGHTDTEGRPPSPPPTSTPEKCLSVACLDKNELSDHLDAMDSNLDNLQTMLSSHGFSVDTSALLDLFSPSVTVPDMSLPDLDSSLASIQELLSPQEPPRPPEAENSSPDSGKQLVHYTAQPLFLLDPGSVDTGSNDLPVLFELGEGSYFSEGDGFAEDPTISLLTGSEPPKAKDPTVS

As usually defined, the AC50 is the concentration giving half of the maximal activity seen. With `Cc1ccccc1C(OCCN(C)C)c1ccccc1` (centres undefined), the compound was classed as inactive in test [1], in [2], in [3], in [4], in [5] and in [6]. In addition, the outcome in test [7], in [8], in [9], in [10], in test [11] and in test [12] was inactive. Moreover, the result in test [13], in test [14], in test [15], in [16], in [17] and in [18] was inactive. The AC50 in test [5] is 151 µM (active); in test [8] it was 27 µM (active); in [13], 48.6 µM (active).
With `Brc1ccc(Oc2ccc(Br)cc2Br)cc1`, the compound was classed as inactive in test [1], in test [2], in [19], in test [3], in test [4] and in test [5]. For the same compound, the result in [6], in [9], in test [10], in [11], in test [12] and in [13] was inactive. The compound was called inactive in [14], in [15], in [16], in test [17], in test [18] and in [20].
Turning to `O=C(NO)c1ccccc1`, the result in test [1], in [2], in [19], in test [3], in [4] and in [5] was inactive. Moreover, the result in test [7], in test [8], in [10], in test [11], in test [12] and in [13] was inactive. Further, the compound was called inactive in test [14], in [15], in [18] and in test [20]. For the same compound, the AC50 in [15] was 76.7 µM (active); in [16], 18.9 µM (active) [middle of 4 runs]; in [17] it was 75.5 µM (active) [middle of 4 runs]; in test [18], 27.5 µM (active) and 26.7 µM (active).
For `Cc1cc(C(=C2C=CC(=Nc3ccc(S(=O)(=O)O)cc3)C=C2)c2ccc(Nc3ccc(S(=O)(=O)O)cc3)cc2)cc(S(=O)(=O)O)c1N`, the outcome in [1], in test [2], in test [19], in test [3], in [4] and in test [5] was inactive. Further, the outcome in test [6], in [8], in test [9], in [10], in test [11] and in test [12] was inactive. The call in test [13], in test [14], in [15], in test [16], in test [17] and in test [18] was inactive. Moreover, in test [20], the outcome was inactive.
On to `Nc1ccn([C@@H]2O[C@H](CO)[C@@H](O)C2O)c(=O)n1` (some centres undefined), for which the result in test [1], in test [2], in [19], in test [3], in test [4] and in test [5] was inactive. For the same compound, the result in test [6], in test [8], in test [9], in [10], in [11] and in [12] was inactive. Further, the result in test [14], in test [15], in test [16], in test [17], in [18] and in [20] was inactive.
In the case of `NS(=O)(=O)O`, the compound was classed as inactive in [1], in test [2], in [19], in [3], in test [4] and in [5]. The result in [6], in [8], in test [9], in test [11], in test [12] and in test [13] was inactive. In addition, the result in test [14], in test [15], in test [16], in [17], in test [18] and in test [20] was inactive.
